Among the data in PubChem BioAssay (Tox21) are Potency values, retold here.

A short description of experiment [1]: Nuclear factor erythroid 2-related factor 2/antioxidant responsive element (Nrf2/ARE) small molecule agonists: qHTS cell viability counter screen in human keratinocytes (AID 1919968; active means well fitted curve in the direction sought with a large enough effect in the repeat runs; an effect the other way counts as inactive or inconclusive; further: nearly all actives have a fitted effect of over 55% in size). In outline:
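Seed 1,500 KeratinoSens cells per well, then incubate 5 h at 37 C/5% CO2. Add compounds in DMSO and incubate 23 h. Add CellTiter-Fluor, wait 1 h and read fluorescence.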

A short description of experiment [2]: Nuclear factor erythroid 2-related factor 2/antioxidant responsive element (Nrf2/ARE) small molecule agonists: luciferase reporter gene qHTS assay in human keratinocytes (AID 1919969). Further: nearly all actives have a fitted effect of over 35% in size. Further: potency means the concentration at half of the fitted maximal effect. For orientation: A reporter such as luciferase makes a cellular process visible.
Experiment [3] deals with Gonadotropin-releasing hormone receptor (Homo sapiens) (UniProt P30968). In words: Human gonadotropin-releasing hormone receptor (GnRHR) small molecule agonists, calcium flux assay in GnRHR-HEK293 cells (AID 1920063). Further: nearly all actives have a fitted effect of over 35% in size. In outline:
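Cells: HEK293 stably expressing human GnRHR. Steps: overnight (18 h) culture, 1 h calcium dye loading at 37 C, compound addition, kinetic fluorescence read at 480/540 nm. Each compound tested at 15 concentrations in triplicate.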

Experiment [4] addresses KiSS-1 receptor (Homo sapiens) (UniProt Q969F8). In words: Human kisspeptin (KISS1R) small molecule agonists, calcium flux assay in KISS1R-HEK293 cells (AID 1920064; active means well fitted curve in the direction sought with a large enough effect in the repeat runs; an effect the other way counts as inactive or inconclusive). In outline:
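Cells plated and incubated 18 h; dye added, 1 h at 37 C; compounds in DMSO pinned in; signal read at 480/540 nm every second for 3 min. Each compound tested at 15 concentrations in triplicate.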
A general note: A change in cytosolic calcium serves as a functional read-out for many receptors and channels.

Experiment [5] is described as follows: G protein-coupled receptor (GPCR) small molecule agonists, calcium flux assay: HEK293 wild type cell line counter screen (AID 1920065). In outline:
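Counter-screen of the Tox21 10K library for non-specific calcium release: dye-loaded cells received compounds in DMSO and were monitored by kinetic fluorescence (480/540 nm, 3 min). Fifteen concentrations, run in triplicate.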

The nature of experiment [6]: p53 small molecule agonists, cell-based qHTS assay with human liver microsomes (AID 1963577).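 Further: p53 response element beta-lactamase reporter cells with liver microsomes plus NADPH.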 In outline:
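p53RE-bla cells; 5 h settle, 37 C/5% CO2; cpd + HLM 0.5 mg/mL + NADPH 0.5 mg/mL (final); 16 h 37 C; LiveBLAzer 2 h RT dark; fluorescence readout.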

The nature of experiment [7]: p53 small molecule agonists, cell-based qHTS assay with rat liver microsomes (AID 1963578). In outline:
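Rat liver microsome activation: microsomes 0.5 mg/mL, NADPH 0.5 mg/mL final; p53RE-bla cells, 16 h 37 C; LiveBLAzer readout, 2 h RT dark.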
For orientation: In qHTS, concentration-response curves come from the screen itself.

Experiment [8] is described as follows: p53 small molecule agonists, cell-based qHTS assay with human liver microsomes: qHTS cell viability counter screen (AID 1963579). Further: nearly all actives have a fitted effect of over 45% in size. In outline: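 Luminescent CellTiter-Glo read-out, 30 min at room temperature, gauged cytotoxicity in p53RE-bla cells exposed 16 h at 37 C to DMSO-dissolved compounds with metabolic activation by human liver microsomes and NADPH, each 0.5 mg/mL final.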

Experiment [9] in a line: p53 small molecule agonists, cell-based qHTS assay: qHTS cell viability counter screen (AID 1963581). Further: nearly all actives have a fitted effect of over 45% in size. In outline:
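Cells: HCT-116 with p53 response element-driven beta-lactamase. Treatment: 16 h, 37 C, compounds in DMSO. Read: CellTiter-Glo luminescence after 30 min RT.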

Experiment [10] is described as follows: p53 small molecule agonists, cell-based qHTS assay (AID 1963582; active means well fitted activation curve with a large enough effect in the signal ratio in the repeat runs, not every such curve was filed as active; the % refers to the signal ratio). In outline: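 Quantitative HTS in p53RE-bla cells: after a 5 h settling period, compounds delivered in DMSO were left on cells for 16 h at 37 C, and reporter induction was measured as fluorescence following 2 h substrate loading.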
The target in experiment [11] is 5-hydroxytryptamine receptor 2A (Homo sapiens) (UniProt P28223). In words: 5-hydroxytryptamine receptor 2A (HTR2A) small molecule antagonists, cell-based qHTS assay (AID 1963586). Further: nearly all actives have a fitted effect of over 45% in size. Further: potency means the concentration at half of the fitted maximal effect. In outline:
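Antagonist-mode intracellular calcium assay: DOI (4 nM) added after 5 min compound pre-incubation at room temperature to dye-loaded HTR2A-CHO cells. Fluorescence followed for 3 min, sampled every second.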

The target is the same in experiment [12]. Description: 5-hydroxytryptamine receptor 2A (HTR2A) small molecule agonists, cell-based qHTS assay (AID 1963587). Further: nearly all actives have a fitted effect of over 30% in size. In outline:
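CHO cells stably expressing human HTR2A, plated 18 h, loaded with calcium dye 1 h at 37 C. Agonist mode: compounds added and intracellular calcium fluorescence recorded kinetically for 2 min at 1 sec intervals.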

Experiment [13] concerns the target Muscarinic acetylcholine receptor M1 (Homo sapiens) (UniProt P11229). Description: Cholinergic receptor muscarinic 1 (CHRM1) small molecule antagonists, cell-based qHTS assay (AID 1963588). Further: nearly all actives have a fitted effect of over 40% in size. In outline: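 CHRM1-CHO calcium-flux assay, antagonist mode. Cells were seeded 18 h, dye-loaded 1 h at 37 C and given compound for 5 min at RT, then acetylcholine was added at 50nM. FDSS fluorescence was read 3 min; 15 concentrations, three runs.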

For experiment [14] the target is unchanged. Description: Cholinergic receptor muscarinic 1 (CHRM1) small molecule agonists, cell-based qHTS assay (AID 1963589). Further: nearly all actives have a fitted effect of over 35% in size. In outline:
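Agonist-mode qHTS in CHO cells stably carrying human muscarinic M1. Intracellular calcium is tracked by fluorescence every second after compound transfer; each compound runs at 15 concentrations in three independent runs.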

A short description of experiment [15]: cAMP Responsive Elements (CRE) small molecule agonists, cell-based qHTS assay (AID 1963590). In outline:
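Agonist mode qHTS in CRE-bla HEK 293T cells: compounds dosed from DMSO for 3 h at 37 C/5% CO2, followed by LiveBLAzer B/G FRET substrate for 2 h at room temperature.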

Experiment [16] is described as follows: cAMP Responsive Elements (CRE) small molecule antagonists, cell-based qHTS assay (AID 1963591; active means well fitted inhibition curve with a large enough effect in the signal ratio in the repeat runs, not every such curve was filed as active; the % refers to the signal ratio). In outline: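 Antagonist mode: test compounds are co-incubated with the adenylyl cyclase activator NKH477 (0.25 uM final) on CRE-bla HEK293T cells for 3 h at 37 °C, followed by LiveBLAzer substrate loading.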
Experiment [17] concerns the target Beta-2 adrenergic receptor (Homo sapiens) (UniProt P07550). In words: Adrenergic beta2 receptor (ADRB2) small molecule antagonists, cell-based qHTS assay (AID 1963592). Further: series mostly up to about 92 µM; nearly all actives have a fitted effect of over 50% in size. In outline: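 Cells (CHO, stable ADRB2 overexpression) incubated 18-20hr at 37C; compounds added from DMSO; agonist mix (1nM isoproterenol, 100uM IBMX, 25uM Ro-20-1724) added; 0.5hr RT; d2-cAMP and anti-cAMP-cryptate added; 1hr RT; 665/615 nm read.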

The target is the same in experiment [18]. In words: Adrenergic beta2 receptor (ADRB2) small molecule agonists, cell-based qHTS assay (AID 1963593).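 Further: CHO cells stably overexpressing human ADRB2.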 In outline:
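CHO cells stably over-expressing ADRB2 were plated overnight at 37C, then dosed with compounds plus a stimulation mix containing 100uM IBMX and 25uM Ro-20-1724 for 0.5hr at room temperature. cAMP was measured by HTRF competition, 1hr.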

Experiment [19] concerns the target D(2) dopamine receptor (Homo sapiens) (UniProt P14416). In words: Dopamine D2 receptor (DRD2) small molecule agonists, cell-based qHTS assay (AID 1963594). Further: nearly all actives have a fitted effect of over 35% in size. In outline: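 HEK293 cells stably expressing human DRD2, pre-treated with PDE inhibitor Ro20-1724 (0.1 mM final) and compound 10 min at room temperature, then stimulated with NKH477 (200nM […]) for 30 min. cAMP read by HTRF (665/620 nm).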

For experiment [20] the target is unchanged. In words: Dopamine D2 receptor (DRD2) small molecule antagonists, cell-based qHTS assay (AID 1963595; active means well fitted inhibition curve with a large enough effect in the signal ratio in the repeat runs, with a control signal flat; the % refers to the signal ratio). In outline: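 Cells were plated and grown for 24 h at 37 °C. Ro20-1724 (0.1 mM final) went in first, then compound for 10 min. NKH477 (200 nM) with quinpirole (12 nM) followed for 30 min at RT, then HTRF detection reagents for 1 h.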

Where “and” joins values, the source holds several entries; their conditions need not be identical. Equal entries are not always repeated. Inconclusive results are not listed. The source holds several records for some structures; these can differ, active in one and inactive in another. Calls of active or inactive are those of the source. Unless noted, the call rests on the fitted dose curve.

Sequence of D(2) dopamine receptor (Homo sapiens) (P14416 whole entry, looked up): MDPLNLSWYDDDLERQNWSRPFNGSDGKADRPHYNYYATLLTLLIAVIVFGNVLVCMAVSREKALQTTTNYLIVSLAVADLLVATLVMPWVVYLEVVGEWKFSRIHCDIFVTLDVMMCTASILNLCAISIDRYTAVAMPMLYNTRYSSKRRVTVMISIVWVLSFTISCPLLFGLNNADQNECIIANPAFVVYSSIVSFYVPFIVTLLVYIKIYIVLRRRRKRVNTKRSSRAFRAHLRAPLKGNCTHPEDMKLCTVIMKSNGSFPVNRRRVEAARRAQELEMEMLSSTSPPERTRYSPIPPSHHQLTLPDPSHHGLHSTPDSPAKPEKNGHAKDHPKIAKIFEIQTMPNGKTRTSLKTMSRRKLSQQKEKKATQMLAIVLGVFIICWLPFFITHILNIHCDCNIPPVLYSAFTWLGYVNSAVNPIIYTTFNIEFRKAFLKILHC
Sequence of Muscarinic acetylcholine receptor M1 (Homo sapiens) (P11229 whole entry, looked up): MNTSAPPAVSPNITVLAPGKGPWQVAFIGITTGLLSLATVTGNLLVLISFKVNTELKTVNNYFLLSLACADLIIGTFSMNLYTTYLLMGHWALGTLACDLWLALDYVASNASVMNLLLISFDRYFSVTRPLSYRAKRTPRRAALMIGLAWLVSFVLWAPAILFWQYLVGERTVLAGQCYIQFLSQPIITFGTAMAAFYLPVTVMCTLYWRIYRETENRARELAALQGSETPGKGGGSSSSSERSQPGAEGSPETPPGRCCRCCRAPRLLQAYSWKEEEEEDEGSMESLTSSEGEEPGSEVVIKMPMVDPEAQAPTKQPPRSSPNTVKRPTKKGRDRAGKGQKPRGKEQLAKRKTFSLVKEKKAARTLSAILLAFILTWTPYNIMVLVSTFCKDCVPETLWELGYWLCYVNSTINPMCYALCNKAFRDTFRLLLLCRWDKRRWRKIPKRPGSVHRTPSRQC
Sequence of Beta-2 adrenergic receptor (Homo sapiens) (P07550 whole entry, looked up): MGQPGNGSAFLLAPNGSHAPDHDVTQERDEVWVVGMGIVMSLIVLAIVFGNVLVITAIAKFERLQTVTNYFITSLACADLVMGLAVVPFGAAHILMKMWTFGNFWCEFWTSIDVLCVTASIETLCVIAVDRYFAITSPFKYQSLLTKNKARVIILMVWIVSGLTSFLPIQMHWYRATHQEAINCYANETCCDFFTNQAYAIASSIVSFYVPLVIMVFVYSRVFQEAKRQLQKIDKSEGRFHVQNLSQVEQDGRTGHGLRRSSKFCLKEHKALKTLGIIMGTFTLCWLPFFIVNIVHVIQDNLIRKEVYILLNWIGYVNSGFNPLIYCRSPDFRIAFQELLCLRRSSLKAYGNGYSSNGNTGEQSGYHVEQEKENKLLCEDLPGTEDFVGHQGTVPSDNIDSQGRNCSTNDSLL
Sequence of Gonadotropin-releasing hormone receptor (Homo sapiens) (P30968 whole entry, looked up): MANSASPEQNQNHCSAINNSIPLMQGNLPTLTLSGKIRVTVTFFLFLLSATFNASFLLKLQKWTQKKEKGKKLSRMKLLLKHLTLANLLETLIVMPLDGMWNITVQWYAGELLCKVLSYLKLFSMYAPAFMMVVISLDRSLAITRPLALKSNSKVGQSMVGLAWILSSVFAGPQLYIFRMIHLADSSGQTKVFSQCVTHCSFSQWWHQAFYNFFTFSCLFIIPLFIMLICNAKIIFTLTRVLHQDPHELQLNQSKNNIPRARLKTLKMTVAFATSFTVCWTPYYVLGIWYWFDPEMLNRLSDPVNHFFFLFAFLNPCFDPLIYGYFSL
Sequence of KiSS-1 receptor (Homo sapiens) (Q969F8 whole entry, looked up): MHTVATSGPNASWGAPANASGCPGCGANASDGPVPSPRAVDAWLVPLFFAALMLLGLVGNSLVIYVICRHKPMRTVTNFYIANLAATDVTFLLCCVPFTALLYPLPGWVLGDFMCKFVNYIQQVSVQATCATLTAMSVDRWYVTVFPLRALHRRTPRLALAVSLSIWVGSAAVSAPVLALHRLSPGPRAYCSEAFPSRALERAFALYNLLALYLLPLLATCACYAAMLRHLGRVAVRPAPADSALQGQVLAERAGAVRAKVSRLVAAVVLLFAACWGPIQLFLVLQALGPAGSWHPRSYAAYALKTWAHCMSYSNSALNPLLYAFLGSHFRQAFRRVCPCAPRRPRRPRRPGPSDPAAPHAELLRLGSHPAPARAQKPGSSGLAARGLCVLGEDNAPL
Sequence of 5-hydroxytryptamine receptor 2A (Homo sapiens) (P28223 whole entry, looked up): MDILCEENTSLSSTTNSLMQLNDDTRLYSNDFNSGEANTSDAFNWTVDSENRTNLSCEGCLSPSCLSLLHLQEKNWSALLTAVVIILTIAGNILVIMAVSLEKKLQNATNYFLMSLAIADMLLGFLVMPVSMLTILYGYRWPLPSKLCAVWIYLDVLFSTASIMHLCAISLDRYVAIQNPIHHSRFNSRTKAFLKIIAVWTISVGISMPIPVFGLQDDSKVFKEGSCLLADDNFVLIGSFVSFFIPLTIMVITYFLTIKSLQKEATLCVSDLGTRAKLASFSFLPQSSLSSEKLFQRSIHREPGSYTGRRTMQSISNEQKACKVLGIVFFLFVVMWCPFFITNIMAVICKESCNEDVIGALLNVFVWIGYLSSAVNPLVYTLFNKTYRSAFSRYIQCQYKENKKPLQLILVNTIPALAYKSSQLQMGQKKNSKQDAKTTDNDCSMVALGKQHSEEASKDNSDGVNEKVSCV

As for `CCC(C)(O)CCC=C(C)C` (centres undefined), the Potency result in [1], in experiment [2], in [3], in experiment [4], in experiment [5] and in experiment [6] was “inactive” each time. In addition, the Potency result in experiment [7], in experiment [8], in experiment [9], in experiment [10], in [11] and in experiment [12] was “inactive” each time. For the same compound, the Potency result in [13], in [14], in experiment [15], in [16], in [17] and in experiment [18] was “inactive” each time. For the same compound, the Potency entry in experiment [19] and in experiment [20] was “inactive” throughout.
Regarding `C1=C\CC/C=C\CC/C=C\CC/1`, the Potency entry in experiment [1], in experiment [2], in experiment [3], in experiment [4], in [5] and in experiment [6] was “inactive” throughout. The Potency result in experiment [7], in experiment [8], in [9], in experiment [11], in experiment [12] and in [13] was “inactive” throughout. Further, the Potency result in experiment [14], in experiment [15], in experiment [16], in experiment [17], in [18] and in [19] was “inactive” in each case. The Potency result in experiment [20] was “inactive”.
For `CN(C)c1ccc(Cc2ccc(N(C)C)cc2)cc1`, the Potency result in experiment [1], in experiment [3], in experiment [4], in experiment [5], in [6] and in experiment [7] was “inactive” throughout. Moreover, the Potency entry in [9], in experiment [10], in [12], in experiment [13], in [15] and in experiment [17] was “inactive” in each case. The Potency entry in experiment [18], in [19] and in experiment [20] was “inactive” throughout. The Potency result in experiment [2] is “inactive and 34.4 µM (active)”; in [11], 4.23 µM (active).
As for `COc1nc(C)nc(NC(=O)NS(=O)(=O)c2ccccc2OCCCl)n1`, the Potency entry in [1], in experiment [2], in experiment [3], in [4], in experiment [5] and in experiment [6] was “inactive” in each case. Also, the Potency result in experiment [7], in [9], in experiment [10], in experiment [11], in experiment [12] and in experiment [13] was “inactive” in each case. The Potency result in experiment [14], in experiment [16], in experiment [17] and in experiment [20] was “inactive” in each case.
As for `CC(=O)O[C@H](CC(=O)[O-])C[N+](C)(C)C`, the Potency entry in experiment [1], in experiment [2], in experiment [3], in experiment [4], in [5] and in [6] was “inactive” each time. In addition, the Potency result in experiment [7], in experiment [9], in [10], in [11], in experiment [12] and in experiment [13] was “inactive” in each case. In addition, the Potency result in [14], in experiment [15], in experiment [16] and in [17] was “inactive” throughout.
On to `[O]=[Zr]`, for which the Potency result in experiment [1], in experiment [2], in experiment [3], in [4], in experiment [5] and in experiment [6] was “inactive” in each case. The Potency entry in [7], in experiment [9], in experiment [10], in experiment [11], in [12] and in experiment [13] was “inactive” throughout. In addition, the Potency result in [14], in experiment [15], in experiment [16], in experiment [17], in experiment [18] and in [19] was “inactive” each time. In experiment [20], the Potency result is “inactive”.
As to `CCCCCCCCO[C@@H]1O[C@H](CO)[C@@H](O)[C@H](O)[C@H]1O`, the Potency entry in experiment [1], in experiment [2], in experiment [3], in experiment [4], in [5] and in [6] was “inactive” each time. Moreover, the Potency entry in [7], in experiment [8], in [9], in experiment [11], in [12] and in [13] was “inactive” in each case. The Potency entry in [14], in experiment [15], in experiment [16], in experiment [17], in experiment [18] and in experiment [19] was “inactive” in each case.
For `O=C(O)Cc1ccc(CCNS(=O)(=O)c2ccc(Cl)cc2)cc1`, the Potency entry in experiment [1], in experiment [2], in experiment [3], in [4], in experiment [5] and in experiment [6] was “inactive” in each case. In addition, the Potency result in [7], in experiment [9], in [10], in [11], in experiment [12] and in experiment [13] was “inactive” each time. Besides, the Potency entry in experiment [14], in experiment [15], in experiment [16], in [17], in experiment [18] and in [19] was “inactive” throughout. Moreover, the Potency result in experiment [20] is “inactive”.
